A short description of test [1]: NCI Yeast Anticancer Drug Screen. Data for the rad50 strain (AID 155).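 Also: 0% = growth of vehicle-only cultures of the same strain.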 Particulars: S. cerevisiae rad50 strain growth inhibition, active compounds read high. The gist of the method: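 Vehicle-treated cultures provide the reference for the growth inhibition reported for compound-exposed, repair-deficient yeast.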
A short description of test [2]: NCI Yeast Anticancer Drug Screen. Data for the mec2-1 strain (AID 157). Particulars: S. cerevisiae mec2-1 strain, active compounds read high. A digest of the protocol:
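Each compound was tested on mec2-1 yeast, a strain altered in DNA damage repair or cell cycle control. Growth inhibition is reported relative to vehicle.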

Test [3] can be described thus: NCI Yeast Anticancer Drug Screen. Data for the sgs1 mgt1 strain (AID 161).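 Also: 0% = growth of cultures given vehicle only.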 The note with it: S. cerevisiae sgs1 mgt1 strain, active compounds read high. The gist of the method:
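Read-out: growth inhibition vs vehicle controls. Cells: mutant yeast strain deficient in DNA damage repair.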

Test [4] can be described thus: NCI Yeast Anticancer Drug Screen. Data for the cln2 rad14 strain (AID 165).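 Also: 0% = growth equal to vehicle treated cultures.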 Particulars: S. cerevisiae cln2 rad14 strain, active compounds read high. A digest of the protocol:
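Test compounds were added to cln2 rad14 yeast cultures; inhibition of growth was then determined by comparison with vehicle treatment.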

The nature of test [5]: NCI Yeast Anticancer Drug Screen. Data for the bub3 strain (AID 167). The note with it: S. cerevisiae bub3 mutant strain, active compounds read high. The gist of the method: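 Mutant yeast screening strain plus compound; vehicle-treated cultures serve as the 0% inhibition reference.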
The nature of test [6]: NCI Yeast Anticancer Drug Screen. Data for the mlh1 rad18 strain (AID 175). Particulars: S. cerevisiae mlh1 rad18 strain growth inhibition, active compounds read high. A digest of the protocol:
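Inhibition values reflect reduced growth of mutant yeast versus vehicle-treated controls following compound exposure; the mutations affect DNA damage repair.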

Where [7] appears, read: at 5.0 µM (retest, dose inferred, filed as 0.5).
[8] abbreviates: at 50.0 µM (retest, dose inferred, filed as 5.0).

Among the data in PubChem BioAssay (NCI) are growth inhibition values, retold here.

About 79,000 compounds went through this panel and 15% of them were active in at least one assay; those are over-represented in the sample as a whole. Values without a mark were called inactive. Active and inactive are the calls of the source. Rule as the data show it: active = growth inhibition above about 70%; inactive = the rest.

`Cc1ccc(S(=O)(=O)N=S(=O)(CCCl)CCCl)cc1`: the growth inhibition in test [1] (setting [7]) was 16%; in test [1] (setting [8]), 98% (active); in test [1] (at 50.0 µM), 94% (active); in test [2] (setting [7]), 17%; in test [2] (setting [8]), 97% (active); in test [2] (at 50.0 µM), 88.5% (active). In addition, the growth inhibition in test [3] (setting [7]) is 25%; in test [3] (setting [8]), 99% (active); in test [3] (at 50.0 µM), 97.5% (active); in test [4] (setting [7]), 18%; in test [4] (setting [8]) it was 94% (active); in test [4] (at 50.0 µM), 62.9%. Further, the growth inhibition in test [5] (setting [7]) is 9%; in test [5] (setting [8]) it was 89% (active); in test [5] (at 50.0 µM), 47.4%; in test [6] (setting [7]) it was 27%; in test [6] (setting [8]), 98% (active); in test [6] (at 50.0 µM) it was 96.7% (active).

`CN(Cc1ccccc1)CC(O)c1cccc(I)c1` (configuration not stated): the growth inhibition in test [1] (setting [7]) was -3%; in test [1] (setting [8]) it was 18%; in test [1] (at 50.0 µM), 49.5%; in test [2] (setting [7]) it was -3%; in test [2] (setting [8]), 9%; in test [2] (at 50.0 µM), 11.3%. Besides, the growth inhibition in test [3] (setting [7]) is -2%; in test [3] (setting [8]), 36%; in test [3] (at 50.0 µM), 51.6%; in test [4] (setting [7]), 1%; in test [4] (setting [8]) it was 11%; in test [4] (at 50.0 µM), 31.6%. Also, the growth inhibition is 0% in test [5] (setting [7]); 35% in test [5] (setting [8]); 56.2% in test [5] (at 50.0 µM); -4% in test [6] (setting [7]); 24% in test [6] (setting [8]); 27.2% in test [6] (at 50.0 µM).

With `CCCCCc1cc(O)c(CCCC)c(O)c1`, the growth inhibition was -107% in test [1] (setting [7]); 87% (active) in test [1] (setting [8]); 99.4% (active) in test [1] (at 50.0 µM); -39% in test [2] (setting [7]); 63% in test [2] (setting [8]); 99% (active) in test [2] (at 50.0 µM). The growth inhibition is -43% in test [3] (setting [7]); 90% (active) in test [3] (setting [8]); 99% (active) in test [3] (at 50.0 µM); -47% in test [4] (setting [7]); 32% in test [4] (setting [8]); 99.1% (active) in test [4] (at 50.0 µM). Further, the growth inhibition in test [5] (setting [7]) was -56%; in test [5] (setting [8]), 83% (active); in test [5] (at 50.0 µM), 99.2% (active); in test [6] (setting [7]), -92%; in test [6] (setting [8]), 87% (active); in test [6] (at 50.0 µM), 99% (active).

Take `COc1cc(/C=C(/C)[N+](=O)[O-])c([N+](=O)[O-])cc1OC`: the growth inhibition in test [1] (setting [7]) is 29%; in test [1] (setting [8]) it was 75% (active); in test [1] (at 50.0 µM), 88.3% (active); in test [2] (setting [7]) it was 2%; in test [2] (setting [8]), 33%; in test [2] (at 50.0 µM), 85.5% (active). The growth inhibition in test [3] (setting [7]) was 14%; in test [3] (setting [8]) it was 65%; in test [3] (at 50.0 µM), 71.7% (active); in test [4] (setting [7]), 3%; in test [4] (setting [8]), 29%; in test [4] (at 50.0 µM), 14.8%. Moreover, the growth inhibition in test [5] (setting [7]) is 0%; in test [5] (setting [8]), 54%; in test [5] (at 50.0 µM), 67%; in test [6] (setting [7]), 10%; in test [6] (setting [8]) it was 35%; in test [6] (at 50.0 µM), 71.7% (active).

For `CC[C@@]1(O)C[C@H](OC2CC(N(C)C)C(O)C(C)O2)c2c(cc3c(c2O)C(=O)c2c(O)ccc(O)c2C3=O)[C@H]1C(=O)OC` (some centres not stated), the growth inhibition in test [1] (setting [7]) was 96% (active); in test [1] (setting [8]) it was 98% (active); in test [1] (at 50.0 µM), 91.1% (active); in test [2] (setting [7]), 77% (active); in test [2] (setting [8]) it was 98% (active); in test [2] (at 50.0 µM), 92.1% (active). The growth inhibition in test [3] (setting [7]) is 88% (active); in test [3] (setting [8]), 99% (active); in test [3] (at 50.0 µM) it was 92.5% (active); in test [4] (setting [7]) it was 82% (active); in test [4] (setting [8]), 99% (active); in test [4] (at 50.0 µM), 88.7% (active). The growth inhibition in test [5] (setting [7]) is 88% (active); in test [5] (setting [8]) it was 99% (active); in test [5] (at 50.0 µM), 91.2% (active); in test [6] (setting [7]), 94% (active); in test [6] (setting [8]), 98% (active); in test [6] (at 50.0 µM), 93.2% (active).

On to `C[CH2][Sn]([O][Sn]([Cl])([CH2]C)[c]1ccccc1)[c]1ccccc1` (configuration not stated), for which the growth inhibition in test [1] (setting [7]) was 10%; in test [1] (setting [8]), 97% (active); in test [1] (at 50.0 µM), 81.5% (active); in test [2] (setting [7]), 18%; in test [2] (setting [8]), 98% (active); in test [2] (at 50.0 µM), 73.2% (active). The growth inhibition in test [3] (setting [7]) is -9%; in test [3] (setting [8]) it was 96% (active); in test [3] (at 50.0 µM), 80.9% (active); in test [4] (setting [7]), 28%; in test [4] (setting [8]), 96% (active); in test [4] (at 50.0 µM), 81.9% (active). In addition, the growth inhibition in test [5] (setting [7]) is 9%; in test [5] (setting [8]) it was 97% (active); in test [5] (at 50.0 µM), 78.1% (active); in test [6] (setting [7]), 17%; in test [6] (setting [8]) it was 98% (active); in test [6] (at 50.0 µM) it was 87% (active).

Turning to `O=[N+]([O-])c1cc([N+](=O)[O-])c(Cl)s1`, the growth inhibition in test [1] (setting [7]) is 98% (active); in test [1] (setting [8]), 99% (active); in test [1] (at 50.0 µM), 99.5% (active); in test [2] (setting [7]), 99% (active); in test [2] (setting [8]), 83% (active); in test [2] (at 50.0 µM), 99.7% (active). The growth inhibition in test [3] (setting [7]) was 99% (active); in test [3] (setting [8]), 100% (active); in test [3] (at 50.0 µM), 99.4% (active); in test [4] (setting [7]) it was 99% (active); in test [4] (setting [8]), 98% (active); in test [4] (at 50.0 µM), 99.3% (active). The growth inhibition was 99% (active) in test [5] (setting [7]); 99% (active) in test [5] (setting [8]); 99.5% (active) in test [5] (at 50.0 µM); 99% (active) in test [6] (setting [7]); 99% (active) in test [6] (setting [8]); 99.6% (active) in test [6] (at 50.0 µM).

On to `CO[C@@]12[C@@H]3N[C@@H]3CN1C1=C(C(=O)C(N(C)c3ccc(O)cc3)=C(C)C1=O)[C@@H]2COC(N)=O`, for which the growth inhibition in test [1] (setting [7]) is 21%; in test [1] (setting [8]) it was 64%; in test [1] (at 50.0 µM), 81.9% (active); in test [2] (setting [7]) it was 24%; in test [2] (setting [8]) it was 70% (active); in test [2] (at 50.0 µM), 76% (active). Also, the growth inhibition in test [3] (setting [7]) is -7%; in test [3] (setting [8]), 44%; in test [3] (at 50.0 µM) it was 68.4%; in test [4] (setting [7]) it was 1%; in test [4] (setting [8]), 62%; in test [4] (at 50.0 µM) it was 65%. Besides, the growth inhibition was -5% in test [5] (setting [7]); 30% in test [5] (setting [8]); 53.2% in test [5] (at 50.0 µM); 33% in test [6] (setting [7]); 96% (active) in test [6] (setting [8]); 83.2% (active) in test [6] (at 50.0 µM).

For `COc1ccc2nc3ccccc3c(NCCCCN(C)CCCl)c2c1`, the growth inhibition in test [1] (setting [7]) is 58%; in test [1] (setting [8]), 86% (active); in test [1] (at 50.0 µM), 77.2% (active); in test [2] (setting [7]), 23%; in test [2] (setting [8]), 87% (active); in test [2] (at 50.0 µM) it was 70.8% (active). The growth inhibition was 42% in test [3] (setting [7]); 99% (active) in test [3] (setting [8]); 83.9% (active) in test [3] (at 50.0 µM); 34% in test [4] (setting [7]); 98% (active) in test [4] (setting [8]); 70% in test [4] (at 50.0 µM). In addition, the growth inhibition in test [5] (setting [7]) was 46%; in test [5] (setting [8]) it was 99% (active); in test [5] (at 50.0 µM), 62.6%; in test [6] (setting [7]), 61%; in test [6] (setting [8]), 91% (active); in test [6] (at 50.0 µM), 75.6% (active).
